# In article PMC4336329 (PLoS ONE, 2015):
# In all, about 310,000 compounds went through this assay and about 14,000 (4.5%) showed an effect of 50% or more. The effect is printed as a negative number. The sample as a whole holds a higher share of strong results than the screen did.
# Target: human ether-à-go-go-related gene (hERG) potassium channel (human, UniProt Q12809)
# Experiment: primary screen, population patch clamp on CHO cells stably expressing hERG; higher = less effect of the substance
# Description: Briefly, Chinese hamster ovary (CHO) cells stably expressing the hERG channel were dislodged from tissue culture flasks and dispensed into PPC plates. […] During the recording, background leak currents were estimated by a 100 ms step to -80 mV from an initial holding potential of -70 mV and subtracted from the subsequent current measurement. The campaign was conducted in two phases using slight differences in recording protocol. In the first phase, the initial voltage pulse used a 100 ms step to -30 mV from a holding potential of -70 mV, a 2 s conditioning step to +25 mV, and a 2 s test step to -30 mV. During the second phase of the screen, the potential during the conditioning step was raised to +45 mV. In both phases of the campaign, a secondary voltage pulse was applied using the same parameters as the second phase initial pulse. The initial and secondary pulses were applied in the absence of compound, and upon application of 1 μM and 10 μM test concentrations. […]
# 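Further: peak tail current of the secondary pulse compared with the same well before compound.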
# Chain of human ether-à-go-go-related gene (hERG) potassium channel (Q12809 whole entry, looked up): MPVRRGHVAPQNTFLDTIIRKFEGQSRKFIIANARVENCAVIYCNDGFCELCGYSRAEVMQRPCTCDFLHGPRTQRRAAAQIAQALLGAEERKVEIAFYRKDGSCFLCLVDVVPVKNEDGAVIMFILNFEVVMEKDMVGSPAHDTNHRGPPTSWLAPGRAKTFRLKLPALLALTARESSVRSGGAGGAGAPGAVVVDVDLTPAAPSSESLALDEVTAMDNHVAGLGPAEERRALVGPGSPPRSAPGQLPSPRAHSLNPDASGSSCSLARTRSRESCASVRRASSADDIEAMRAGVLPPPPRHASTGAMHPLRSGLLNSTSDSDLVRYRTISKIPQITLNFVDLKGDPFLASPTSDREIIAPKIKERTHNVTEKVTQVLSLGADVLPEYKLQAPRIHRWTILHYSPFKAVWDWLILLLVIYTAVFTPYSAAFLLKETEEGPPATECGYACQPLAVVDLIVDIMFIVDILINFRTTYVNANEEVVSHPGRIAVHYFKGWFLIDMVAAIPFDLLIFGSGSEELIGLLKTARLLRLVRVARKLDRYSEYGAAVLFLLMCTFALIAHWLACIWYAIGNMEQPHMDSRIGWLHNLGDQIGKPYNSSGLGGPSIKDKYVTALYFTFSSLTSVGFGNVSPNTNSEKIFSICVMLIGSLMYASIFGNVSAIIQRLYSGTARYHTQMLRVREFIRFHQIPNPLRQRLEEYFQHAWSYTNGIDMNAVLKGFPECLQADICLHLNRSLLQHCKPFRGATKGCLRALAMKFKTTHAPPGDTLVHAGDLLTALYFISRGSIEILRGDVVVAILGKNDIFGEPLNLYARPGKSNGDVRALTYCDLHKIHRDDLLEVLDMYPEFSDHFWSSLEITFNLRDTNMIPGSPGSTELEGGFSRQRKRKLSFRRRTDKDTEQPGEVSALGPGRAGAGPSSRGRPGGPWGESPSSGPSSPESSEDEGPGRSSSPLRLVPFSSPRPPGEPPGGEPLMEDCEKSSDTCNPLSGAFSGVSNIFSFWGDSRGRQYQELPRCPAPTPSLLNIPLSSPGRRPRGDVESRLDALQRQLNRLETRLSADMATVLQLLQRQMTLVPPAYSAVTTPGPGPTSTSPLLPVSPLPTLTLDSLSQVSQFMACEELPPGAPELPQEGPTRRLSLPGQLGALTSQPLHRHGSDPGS
row,SMILES,"hERG current change (%, negative = inhibition) at 10uM"
1,COc1ccc(S(=O)(=O)NCC2CCCO2)cc1NC(=O)c1ccccc1F (centres unmarked),19.1%
2,CCOC(=O)c1cnc2c(C(=O)OC)cccc2c1NCc1cccnc1,-70.5%
3,Clc1c(CSc2nc3ccccc3o2)nc2sccn12,5.65%
4,O=C(N/N=C/c1ccc(O)cc1O)C(=O)N/N=C/c1ccc(O)cc1O,14.1%
5,O=C(c1ccc([N+](=O)[O-])cc1[N+](=O)[O-])n1cnc2ccccc21,-16.4%
6,O=C(O)C(=O)O.O=C(c1ccccc1)N1CCN(C2CCCCCC2)CC1,-28.8%
7,CC(=O)CSc1ncnc2c1cnn2-c1ccccc1,12.6%
8,CCOC(=O)c1ccc(-n2c(CN3CCN(CC)CC3)nc3ccc([N+](=O)[O-])cc3c2=O)cc1,-55%
9,CC(Oc1ccc2ccc(=O)oc2c1)C(=O)NC1CCN(Cc2ccccc2)CC1 (centres unmarked),-75%
10,CC(C)CC(=O)N1CCN(Cc2ccc3c(c2)OCO3)CC1,0.479%
11,Cc1ccc(N(CC(O)Cn2c3ccccc3c3ccccc32)S(C)(=O)=O)cc1 (centres unmarked),9.82%
12,CC(C)NC(=NCc1ccc(Cl)cc1Cl)Nc1ccccc1,-53%
13,N=c1c(C(=O)NCCN2CCOCC2)cc2c(=O)n3ccccc3nc2n1Cc1ccc(F)cc1,-76.5%
14,CCn1cc(SCC(=O)Nc2cc(C)on2)c2ccccc21,7.98%
15,C=CCc1ccccc1OCC(O)CN(C(C)C)C(C)C.Cl (centres unmarked),-59.2%
16,CNC(=O)c1cc2cc(OC)ccc2n1CCN(C)C,-11.6%
17,CC(=O)c1ccc(NC(=O)CS(=O)(=O)c2cn(CC(=O)N3CCOCC3)c3ccccc23)cc1,-58.6%
18,Cc1ccc(C(=O)Nc2ccc3c(c2)OCO3)cc1Cl,19.7%
19,C=C(C)C1Cc2c(C)nn(-c3ccccn3)c2C1 (centres unmarked),11%
20,CCc1ccccc1NC(=O)COc1ccc2c(c1)OCO2,-4.6%
21,CC1=C(C(=O)OC(C)(C)C)C(c2cccs2)NC(=O)N1 (centres unmarked),-0.0788%
22,Cc1ccccc1-c1noc(CNC(=O)COc2ccccc2)n1,-10.4%
23,COC(=O)C1=C(c2ccc(S(C)(=O)=O)cc2)C[C@@H]2CC[C@H]1N2C(=O)NCc1ccccc1,-29.6%
24,CC(=O)NC(Cc1ccc(F)c(F)c1)C(=O)NC1CCN(C(=O)c2ccc(C)cc2)CC1 (centres unmarked),-12.9%
25,O=C(Nc1cccc(Cl)c1)NC1CCCCC1,8.14%

row,SMILES,"hERG current change (%, negative = inhibition) at 10uM"
1,COc1ccccc1NC(=S)NC(NC(=O)CC(C)C)C(Cl)(Cl)Cl (centres unmarked),22.2%
2,O=C(Nc1ccc(Oc2ccccc2)nc1)C1CCN(Cc2cccc(F)c2)CC1,-49.8%
3,Cl.O=C(CCc1ccc(S(=O)(=O)N2CCOCC2)cc1)N1CCN(Cc2ccc3c(c2)OCO3)CC1,-34.3%
4,CC(Oc1ccc(Br)cc1)C(=O)NCC(C)(C)N1CCOCC1 (centres unmarked),-26%
5,COc1cccc(C(=O)NCc2nnc(SCC(=O)Nc3nccs3)n2-c2cccc(C)c2)c1,-18.3%
6,Cc1csc(Sc2ccc([N+](=O)[O-])cc2C(=O)OCC(=O)NC2CCCC(C)C2C)n1 (centres unmarked),-26.2%
7,Cc1oc(-c2ccccc2)nc1CS(=O)CC(=O)NC1CCCCCC1 (centres unmarked),-11.5%
8,CN1CCN(c2nc(-c3ccccc3O)nc3ccccc23)CC1,9.47%
9,Cc1ccc(C)c(N2CCN(C(=O)CCS(=O)(=O)c3cccc4nonc34)CC2)c1,-25.4%
10,COc1ccc(C)cc1Nc1n[n+](-c2ccccc2)c(-c2ccc(N(C)C)cc2)s1.[Cl-],-49.3%
11,O=C(O)c1c2c(nc3ccccc13)CCCCC2,15.8%
12,C/C(=N\NC(=O)c1cccc(S(=O)(=O)N2CCCC2)c1)c1ccncc1,-1.9%
13,Cc1[nH]n(-c2ccccc2)c(=O)c1N=Nc1ccccc1C(=O)O,1.85%
14,Cc1ccc(C(=O)OCC(=O)Nc2ccccc2)cc1NC(=O)c1ccco1,-4.37%
15,c1cc2c3c(cccc3c1)C(N1CCCCCC1)=N2,-67%
16,Fc1ccc(/C=N/Nc2nccnc2Cl)cc1,9.05%
17,Cc1cc(N2CCC(C(=O)NC3CC3)CC2)nc(-c2ccccc2)n1,-46%
18,CC(=O)c1cccc(NCC(=O)Nc2cccc(S(=O)(=O)N3CCCCC3)c2)c1,-31.6%
19,CSc1ccc(CN2CCC(Oc3cccc(C(=O)N4CCCC4)c3)CC2)cc1,-60.7%
20,Nc1c(C(=O)NCCN2CCOCC2)c2nc3ccccc3nc2n1-c1ccc2c(c1)OCO2,-33.5%
21,Cc1ccc(-c2csc(N(Cc3ccco3)C(=O)c3cccs3)n2)cc1,11.6%
22,O=Cc1coc2ccc3ccccc3c2c1=O,14.5%
23,CCCC(C)NC(=O)c1nc(-c2ccccc2)n(-c2ccccc2)n1 (centres unmarked),-55.7%
24,CC(C)COP(=O)(OCC(C)C)C(O)c1ccccc1F (centres unmarked),-1.27%
25,O=C1COc2ccc(C(=O)COC(=O)CNC(=O)C3CCCCC3)cc2N1,-7.17%
